The source of these data is PubChem BioAssay (NCI).

Where “and” joins values, the source holds several entries; their conditions need not be identical. Identical values can stand only once. This is part of a sample that, as a whole, favours compounds with a hit. Of some 83,000 tested, about 20% had one in any assay.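 For each line, cells grew in 96-well plates with the test compound present at a single concentration for 48 hours.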 A number with no mark means an inactive call. Calls of active or inactive are those of the source. The calls were made as follows: active = growth percent below 10; inactive = the rest.

In this experiment the test system is MDA-MB-468 breast. Put plainly: NCI-60 one-dose screen, 48 h (100 = growth as untreated, 0 = no growth, -100 = all killed). The following applies: 10 µM unless noted.
`Cc1[c-]onc1C.Cc1[c-]onc1C.[Ag].[Ag].[NH-]S(=O)(=O)c1ccc(N=Nc2cc(N=Nc3ccc(S([NH-])(=O)=O)cc3)c3c(NC(=O)C(Cl)Cl)cccc3c2OC(=O)C(Cl)Cl)cc1`: the growth was 53.9%.

Regarding `Oc1[nH]c2cc(Cl)ccc2c1/C=c1/ccc2c(c1)N=C(c1cc(F)cc(F)c1)N=2`, the growth is -19.6% (active). `C#C[C@]1(O)CC[C@H]2[C@@H]3CC=C4c5sc(Nc6ccncc6)nc5CC[C@]4(C)[C@H]3CC[C@@]21C`: the growth was -26.2% (active). The result for `NC(=O)c1noc(C(=O)c2ccccc2)c1N` reads 95.5%. Under `Nc1ccccc1NC(=O)c1ccc(CCCC(=O)Nc2ccc(C3CC3N)cc2)cc1` (stereo unspecified) stands -4.41% (active); under `C=C(C)[C@@H]1CC[C@]2(C(=O)OC)CC[C@]3(C)[C@H](CC[C@@H]4[C@@]5(C)C/C(=C/NC(N)=S)C(=O)C(C)(C)[C@@H]5CC[C@]43C)[C@@H]12`, 103%; under `COc1ccc2[nH]c(=O)c(/C=C/C(=O)/C=C/c3ccc(O)c(OC)c3)cc2c1`, -32.1% (active). With `COc1ccc(NC(=O)CSc2nc(C)c(C(C)=O)n2-c2ccc([N+](=O)[O-])cc2)cc1`, the growth is 91.4%. For the compound `CCC(C)(C)C(=O)O[C@H]1C[C@@H](C)C=C2C=C[C@H](C)[C@H](CC[C@@H]3CC(SCCN)CC(=O)O3)[C@H]21` (stereo partly specified), the growth was 90.3%. As for `COc1ccc(-c2nn(-c3cccc(NC(=O)c4ccc(Cl)c(Cl)c4)c3)cc2-c2ccncc2)cc1Cl`, the growth was 73.3%.

Turning to `CCC(C)N(c1ccc(Cl)cc1)c1nc(-c2ccc(Br)cc2)cs1` (stereo unspecified), the growth is 95.7%. As for `COc1ccc(-c2nc3ccc(-c4nnc(SCC(=O)Nc5ccc(C(=O)/C=C/c6ccc(Cl)cc6)cc5)o4)cc3[nH]2)cc1`, the growth was 98.1%.

Regarding `COc1ncnc2c(-c3ccccc3)cn(COCc3ccccc3)c12`, the growth is 42.1%. For `CC(=O)Nc1c(C(=O)Nc2ccccc2)sc2nc3c(cc12)C(OC(C)=O)CCC3` (stereo unspecified), the growth was 90.5%. Turning to `C/C(=N\Nc1ccc(Cl)cn1)c1ccc2ccccc2n1`, the growth was -20.3% (active). `CCOC(=O)C(O)C(O)(c1ccccc1)c1ccccc1` (stereo unspecified): the growth was 115%. As for `CC(=O)OC[C@]1(C)C=C2C(=O)[C@](C)(O)C3(CC3)C(C)=C2[C@H]1OC(C)=O`, the growth is 21.6%. Under `O=c1[nH]c2ccccc2cc1CSc1ccccc1Nc1nccc(-c2ccc(Cl)cc2)n1` stands 99.3%; under `COc1ccc([N+](=O)[O-])cc1OC`, 108% and 101%; under `N#Cc1c(-c2ccc(F)cc2)n2c(nc1=O)SC(=O)C2=O`, 94.5%.

Take `O=C(/C=C/C=C/c1c(C2CC2)nc2ccccc2c1-c1ccc(F)cc1)c1cccs1`: the growth is 4.94% (active). Take `O=C(CN1CCN(c2cc3c(cc2F)c(=O)c(C(=O)O)cn3C2CC2)CC1)Nc1nc(-c2ccc(Cl)cc2)cs1`: the growth was 21.7%. On to `CCSc1nc(Cl)c(C#N)c(-c2ccc(F)cc2)n1`, for which the growth is 84.2%.

For the compound `Cc1ccc(N)cc1F`, the growth is 100%. Under `COc1ccc(C2CC(c3cc(OC)c(OC)c(OC)c3)=NN2c2ccc(S(N)(=O)=O)cc2)cc1` (stereo unspecified) stands 71%. In the case of `CCOC(=O)CCN(CCC(=O)OCC)c1ccccc1`, the growth is 96.6%. Under `Clc1nc(N2CCC[N+]3(CC2)CC[N+]2(CCCNCC2)CC3)nc(N2CCC[N+]3(CC2)CC[N+]2(CCCNCC2)CC3)n1` (stereo unspecified) stands 65.8%. Under `COc1cc(-c2nc(Nc3nc4ccccc4[nH]3)nc(N)c2C#N)cc(OC)c1OC` stands 48.5%. In the case of `CC1OC(n2c3ccccc3c3c4c(c5c6ccccc6[nH]c5c32)C(=O)N(CCN[C@@H]2CCC[C@H]2N)C4=O)CC(O)C1O` (stereo partly specified), the growth was -26.9% (active). Consider `Nc1nnc2cc(F)ccc2n1`, for which the growth was 122%. Regarding `CCCCCCCCCCCCCCCC[N+]1(C)CCN(SN2CC[N+](C)(CCCCCCCCCCCCCCCC)CC2)CC1`, the growth is 52.2%. As for `CC(=O)C1Cc2ccccc2C1=O` (stereo unspecified), the growth was 105%.

With `Cc1ccc(S(=O)(=O)O)c(C)c1`, the growth was 107%. Turning to `CN1C(=O)/C(=C/c2ccc(C(=O)Nc3ncc(Cc4cc(Cl)ccc4Cl)s3)cc2)SC1=S`, the growth was 44.2%. Regarding `CNC(=O)c1cc(COc2nnc(Nc3ccc(Cl)cc3)c3ccoc23)ccn1`, the growth was 65%.

With `Cc1cnc(N)s1`, the growth was 102%.
